Inconclusive results are not listed. The source made the active and inactive calls. Rule for the calls, unless noted: active = hit-call score of the fitted dose curve at least 0.9, where 1 is the maximum; inactive = score below 0.9.
Key:
[1] = biological target: Retinoic acid receptor RXR-alpha (Homo sapiens) (UniProt P19793); test: ATG_RXRa_TRANS: Attagene TRANS-FACTORIAL HepG2 Assay for human Retinoid X Receptor alpha (RXRa) (AID 2283012; active = hit-call score of the fitted dose curve at least 0.9, where 1 is the maximum)
In short: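 Measures exogenous chimeric NR-GAL4 activity in transfected HepG2 liver cells after 24 h of dosing. Induced reporter mRNA was detected by RT-PCR with capillary electrophoresis, and gain of signal was analysed against DMSO.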

[2] = biological target: human Retinoid X Receptor beta (RXRb), RXRB (gene 6257) (UniProt P28702); test: ATG_RXRb_TRANS: Attagene TRANS-FACTORIAL HepG2 Assay for human Retinoid X Receptor beta (RXRb) (AID 2283013; active = hit-call score of the fitted dose curve at least 0.9, where 1 is the maximum)
In short: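 Chimeric receptor-Gal4 activity was assessed in transiently transfected human HepG2 cells after 24 h exposure. Transcripts from GAL4-UAS reporters were quantified by fluorescent RT-PCR and capillary electrophoresis, with DMSO as negative control and baseline.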

[3] = biological target: human Thyroid Receptor alpha (THRa1), THRA (gene 7067) (UniProt P10827); test: ATG_THRa1_TRANS: Attagene TRANS-FACTORIAL HepG2 Assay for human Thyroid Receptor alpha (THRa1) (AID 2283014; active = hit-call score of the fitted dose curve at least 0.9, where 1 is the maximum)
In short: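 Reporter transcript induction, read by capillary electrophoresis of 6-FAM-labelled RT-PCR products, reflects activity of a transfected THRa1-Gal4 fusion in HepG2 liver cells. Cells were dosed for 24 h; activity was fitted in the positive direction against DMSO.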

[4] = read-out: E-selectin (Homo sapiens) (UniProt P16581); test: BSK_3C_Eselectin: BioMAP Diversity Plus: 3C Assay for Eselectin Biomarker Activity (AID 2283015); details: primary human endothelial cells (HUVEC); actives raise or lower the signal;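 for outcome: cell surface E-selectin protein quantified by ELISA 24 h after dosing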
In short: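 ELISA read-out of E-selectin on endothelial monolayers after 24 h chemical treatment. Human umbilical vein primary cells served as the system, with DMSO defining baseline activity for bidirectional fitting.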

[5] = read-out: Interleukin-1 alpha (IL1a), IL1A (gene 3552); test: BSK_BE3C_IL1a: BioMAP Diversity Plus: BE3C Assay for Interleukin-1 alpha (IL1a) Biomarker Activity (AID 2283016); details: primary human bronchial epithelial cells; actives raise or lower the signal
In short: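 Signal from IL-1a ELISA, taken 24 h after chemical dosing of human bronchial epithelial cells, is compared with DMSO as baseline using bidirectional curve fitting.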

[6] = read-out: Monocyte Chemoattractant Protein-1 (MCP1), CCL2 (gene 6347); test: BSK_3C_MCP1: BioMAP Diversity Plus: 3C Assay for Monocyte Chemoattractant Protein-1 (MCP1) Biomarker Activity (AID 2283017); details: primary human endothelial cells (HUVEC); actives raise or lower the signal
In short: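 ELISA read-out of MCP-1 from human umbilical vein endothelial cell cultures harvested 24 h post-dosing. Gain or loss of signal was fitted relative to DMSO.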

[7] = read-out: Monocyte Chemoattractant Protein-1 (MCP1), CCL2 (gene 6347); test: BSK_4H_MCP1: BioMAP Diversity Plus: 4H Assay for Monocyte Chemoattractant Protein-1 (MCP1) Biomarker Activity (AID 2283018); details: primary human endothelial cells (HUVEC); actives raise or lower the signal
In short: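 Endothelial cells from umbilical vein were treated with test chemical, then after 24 h MCP-1 levels were quantified by ELISA; endpoint values came from bidirectional fitting with DMSO as baseline of activity.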

[8] = read-out: Human Leukocyte Antigen - DR isotype (HLADR), HLA-DRA (gene 3122); test: BSK_3C_HLADR: BioMAP Diversity Plus: 3C Assay for Human Leukocyte Antigen - DR isotype (HLADR) Biomarker Activity (AID 2283019); details: primary human endothelial cells (HUVEC); actives raise or lower the signal;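 for outcome: ELISA of cell-surface HLA-DR on HUVEC 24 h after dosing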
In short: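 ELISA readout of surface HLA-DR on human umbilical vein endothelium, taken 24 h after chemical treatment. Gain- and loss-of-signal were both fitted relative to DMSO.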

[9] = read-out: Interleukin-8 (IL8), CXCL8 (gene 3576); test: BSK_3C_IL8: BioMAP Diversity Plus: 3C Assay for Interleukin-8 (IL8) Biomarker Activity (AID 2283020); details: primary human endothelial cells (HUVEC); actives raise or lower the signal
In short: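 Endothelial primary cells of human umbilical vein origin are dosed with chemical; after 24 h the IL-8 biomarker is measured by ELISA, and concentration–response is fitted in both directions versus DMSO.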

[10] = read-out: Monokine induced gamma interferon (MIG), CXCL9 (gene 4283); test: BSK_3C_MIG: BioMAP Diversity Plus: 3C Assay for Monokine induced gamma interferon (MIG) Biomarker Activity (AID 2283021); details: primary human endothelial cells (HUVEC); actives raise or lower the signal;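 for AC50: MIG protein level measured by immunoassay in the treated endothelial cultures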
In short: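 Endothelial primary cells (human umbilical vein) are dosed with test chemical in the 3C system. MIG levels are measured by ELISA at 24 h and fitted in both directions relative to DMSO.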

[11] = biological target: human Vitamin D Receptor (VDR), VDR (gene 7421) (UniProt P11473); test: ATG_VDR_TRANS: Attagene TRANS-FACTORIAL HepG2 Assay for human Vitamin D Receptor (VDR) (AID 2283022; active = hit-call score of the fitted dose curve at least 0.9, where 1 is the maximum)
In short: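 Steps: transfect HepG2 with GAL4-UAS-driven reporter constructs; dose compounds 24 h; isolate RNA, reverse-transcribe, PCR-amplify with 6-FAM-labelled primer extension and HpaI digestion; quantify fragments by capillary electrophoresis relative to DMSO.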

[12] = BSK_3C_SRB: Viability Assessment in the BioMAP Diversity Plus: 3C Assay (AID 2283023); details: primary human endothelial cells (HUVEC);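 note: fitted both ways against DMSO so a hit may be signal rise or drop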
In short: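 Absorbance at 560 nm of sulforhodamine B-stained (0.1%) total protein served as a cytotoxicity readout in human umbilical vein endothelial cells, 24 h after chemical treatment. Signal was fitted bidirectionally relative to DMSO.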

[13] = read-out: Matrix Metallopeptidase 1 (MMP1), MMP1 (gene 4312); test: BSK_BE3C_MMP1: BioMAP Diversity Plus: BE3C Assay for Matrix Metallopeptidase 1 (MMP1) Biomarker Activity (AID 2283024); details: primary human bronchial epithelial cells; actives raise or lower the signal
In short: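 MMP1 signal, measured by ELISA after a 24 h chemical exposure of human primary bronchial epithelial cells, is analysed with bidirectional fitting using DMSO as negative control.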

[14] = BSK_3C_Vis: BioMAP Diversity Plus: 3C Assay for Morphology Visualization (AID 2283025); details: primary human endothelial cells (HUVEC);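 note: fitted both ways so gain or loss versus DMSO counts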
In short: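 Morphology read by light microscopy serves as a background control for the multiplexed 3C assay in human umbilical vein endothelial cells, taken 24 h after dosing, with DMSO as the negative control and bidirectional curve fitting.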

[15] = read-out: Pselectin, SELP (gene 6403); test: BSK_4H_Pselectin: BioMAP Diversity Plus: 4H Assay for Pselectin Biomarker Activity (AID 2283026); details: primary human endothelial cells (HUVEC); actives raise or lower the signal
In short: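 Endothelial primary cells (human umbilical vein) are dosed, incubated 24 h, and assayed for surface P-selectin by ELISA; responses in either direction are fitted relative to the DMSO negative control.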

[16] = BSK_4H_SRB: Viability Assessment in the BioMAP Diversity Plus: 4H Assay (AID 2283027); details: primary human endothelial cells (HUVEC);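 note: cells exposed to compound for 24 h before staining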;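 for AC50: curves fitted both ways versus DMSO so AC50 may be loss or gain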
In short: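 Cytotoxicity read-out in primary human endothelial cells: after 24 h compound exposure, cells were TCA-fixed (10%), stained with 0.1% SRB and absorbance taken at 560 nm. Values fitted in both directions relative to DMSO.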

[17] = BSK_BE3C_SRB: Viability Assessment in the BioMAP Diversity Plus: BE3C Assay (AID 2283028); details: primary human bronchial epithelial cells;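 for AC50: fitted both ways so AC50 may mark signal gain or loss versus DMSO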
In short: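 Cells (human bronchial epithelial, primary) are treated with chemicals, and after 24 h the parallel cultures are fixed in 10% TCA. These are then stained with 0.1% SRB and read at 560 nm. Gain or loss of signal is fitted relative to DMSO.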

[18] = read-out: Thrombomodulin, THBD (gene 7056); test: BSK_3C_Thrombomodulin: BioMAP Diversity Plus: 3C Assay for Thrombomodulin Biomarker Activity (AID 2283029); details: primary human endothelial cells (HUVEC); actives raise or lower the signal
In short: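 Endothelial cells from umbilical vein are dosed with test chemical and incubated 24 h. Thrombomodulin is then quantified by ELISA, with DMSO serving as negative control and activity baseline.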

[19] = read-out: Urokinase-type plasminogen activator receptor (uPAR), PLAUR (gene 5329); test: BSK_4H_uPAR: BioMAP Diversity Plus: 4H Assay for Urokinase-type plasminogen activator receptor (uPAR) Biomarker Activity (AID 2283030); details: primary human endothelial cells (HUVEC); actives raise or lower the signal
In short: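 Cell-surface uPAR ELISA signal, measured 24 h after dosing human umbilical vein endothelial cells, was analyzed with bidirectional fitting relative to DMSO. Parallel SRB staining of total protein tracked overt cytotoxicity.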

[20] = read-out: Vascular endothelial growth factor receptor 2 (Homo sapiens) (UniProt P35968); test: BSK_4H_VEGFRII: BioMAP Diversity Plus: 4H Assay for Vascular endothelial growth factor receptor 2 (VEGFR2) Biomarker Activity (AID 2283031); details: primary human endothelial cells (HUVEC); actives raise or lower the signal;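 for AC50: cell-surface VEGFR2 protein level quantified by ELISA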
In short: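 ELISA read-out of VEGFRII in primary human umbilical vein endothelium, taken 24 h after chemical treatment. Responses are expressed relative to DMSO, with bidirectional fitting.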

human Thyroid Receptor alpha (THRa1), THRA (gene 7067), sequence (P10827 whole entry, looked up, the tested form may be a part): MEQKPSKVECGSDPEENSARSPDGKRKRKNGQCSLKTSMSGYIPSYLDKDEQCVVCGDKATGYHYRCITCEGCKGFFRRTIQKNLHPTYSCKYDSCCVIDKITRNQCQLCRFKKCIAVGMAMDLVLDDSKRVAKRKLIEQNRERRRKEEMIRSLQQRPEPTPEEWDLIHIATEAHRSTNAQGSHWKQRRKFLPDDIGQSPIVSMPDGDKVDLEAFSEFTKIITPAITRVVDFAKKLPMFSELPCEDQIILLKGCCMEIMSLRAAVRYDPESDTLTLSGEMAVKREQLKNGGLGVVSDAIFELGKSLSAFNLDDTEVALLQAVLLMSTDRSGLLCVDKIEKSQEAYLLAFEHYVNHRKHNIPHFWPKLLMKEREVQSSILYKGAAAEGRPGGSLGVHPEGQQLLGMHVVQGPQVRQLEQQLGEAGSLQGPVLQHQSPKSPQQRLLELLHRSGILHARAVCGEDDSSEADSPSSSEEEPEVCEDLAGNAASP
human Retinoid X Receptor beta (RXRb), RXRB (gene 6257), sequence (P28702 whole entry, looked up, the tested form may be a part): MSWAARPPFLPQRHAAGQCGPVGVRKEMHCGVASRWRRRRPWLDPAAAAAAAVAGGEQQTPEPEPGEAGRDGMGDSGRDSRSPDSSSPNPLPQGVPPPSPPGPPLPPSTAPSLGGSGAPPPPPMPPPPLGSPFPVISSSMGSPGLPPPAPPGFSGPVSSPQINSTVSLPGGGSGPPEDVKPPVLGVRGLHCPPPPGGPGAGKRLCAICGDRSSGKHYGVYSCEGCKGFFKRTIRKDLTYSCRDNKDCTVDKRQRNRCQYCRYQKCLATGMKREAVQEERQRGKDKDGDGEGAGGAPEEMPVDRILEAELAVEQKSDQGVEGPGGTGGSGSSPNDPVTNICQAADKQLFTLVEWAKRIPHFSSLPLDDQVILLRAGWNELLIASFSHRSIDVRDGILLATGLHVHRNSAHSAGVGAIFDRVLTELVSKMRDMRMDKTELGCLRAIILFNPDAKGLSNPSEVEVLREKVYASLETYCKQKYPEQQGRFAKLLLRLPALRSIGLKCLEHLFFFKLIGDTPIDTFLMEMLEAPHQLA
E-selectin (Homo sapiens), sequence (P16581 whole entry, looked up): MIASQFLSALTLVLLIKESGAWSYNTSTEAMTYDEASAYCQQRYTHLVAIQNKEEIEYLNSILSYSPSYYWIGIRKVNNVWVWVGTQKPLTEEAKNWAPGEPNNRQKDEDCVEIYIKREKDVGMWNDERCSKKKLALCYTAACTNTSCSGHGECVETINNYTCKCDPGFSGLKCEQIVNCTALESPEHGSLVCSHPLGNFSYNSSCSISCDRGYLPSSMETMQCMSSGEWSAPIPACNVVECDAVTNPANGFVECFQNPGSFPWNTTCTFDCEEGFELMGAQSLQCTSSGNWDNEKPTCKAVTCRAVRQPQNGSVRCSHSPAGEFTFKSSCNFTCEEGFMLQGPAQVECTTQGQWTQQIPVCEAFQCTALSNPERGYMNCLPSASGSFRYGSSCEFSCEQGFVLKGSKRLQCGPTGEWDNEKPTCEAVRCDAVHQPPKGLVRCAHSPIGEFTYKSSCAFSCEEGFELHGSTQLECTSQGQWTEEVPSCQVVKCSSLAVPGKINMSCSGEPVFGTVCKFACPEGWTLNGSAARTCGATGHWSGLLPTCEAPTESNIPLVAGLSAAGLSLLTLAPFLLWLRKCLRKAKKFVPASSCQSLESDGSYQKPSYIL
Retinoic acid receptor RXR-alpha (Homo sapiens), sequence (P19793 whole entry, looked up, the tested form may be a part): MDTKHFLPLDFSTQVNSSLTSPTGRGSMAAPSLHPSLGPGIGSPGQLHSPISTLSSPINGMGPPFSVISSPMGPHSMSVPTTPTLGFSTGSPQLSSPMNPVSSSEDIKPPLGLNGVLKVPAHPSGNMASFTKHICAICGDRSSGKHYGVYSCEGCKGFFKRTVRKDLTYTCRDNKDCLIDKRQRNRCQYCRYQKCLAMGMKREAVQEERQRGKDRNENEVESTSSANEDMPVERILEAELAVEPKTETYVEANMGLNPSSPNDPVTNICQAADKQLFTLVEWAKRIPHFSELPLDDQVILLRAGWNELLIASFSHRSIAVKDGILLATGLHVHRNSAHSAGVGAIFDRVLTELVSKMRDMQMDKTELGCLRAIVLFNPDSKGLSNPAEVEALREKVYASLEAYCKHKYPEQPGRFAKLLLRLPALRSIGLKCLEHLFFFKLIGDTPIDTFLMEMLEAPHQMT
human Vitamin D Receptor (VDR), VDR (gene 7421), sequence (P11473 whole entry, looked up, the tested form may be a part): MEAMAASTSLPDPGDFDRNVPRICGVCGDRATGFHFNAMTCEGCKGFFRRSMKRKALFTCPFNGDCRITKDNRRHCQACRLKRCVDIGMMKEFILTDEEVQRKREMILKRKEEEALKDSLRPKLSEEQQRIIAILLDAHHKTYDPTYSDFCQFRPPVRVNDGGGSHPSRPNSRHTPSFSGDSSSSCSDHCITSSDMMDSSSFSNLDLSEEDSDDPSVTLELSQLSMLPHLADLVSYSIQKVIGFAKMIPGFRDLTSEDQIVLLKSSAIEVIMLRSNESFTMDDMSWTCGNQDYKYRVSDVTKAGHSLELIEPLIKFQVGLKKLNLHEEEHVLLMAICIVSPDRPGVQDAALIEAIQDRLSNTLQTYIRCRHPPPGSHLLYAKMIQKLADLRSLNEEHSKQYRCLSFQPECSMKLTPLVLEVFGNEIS

Structure (SMILES): CCCCCCCCCCCCN(C)C
- outcome [1]: inactive
- outcome [2]: inactive
- outcome [3]: inactive
- outcome [4]: inactive
- outcome [5]: inactive
- outcome [6]: inactive
- outcome [7]: inactive
- outcome [8]: inactive
- outcome [9]: inactive
- outcome [10]: inactive
- outcome [11]: inactive
- AC50 [12]: 20 µM (active)
- outcome [13]: inactive
- outcome [14]: inactive
- outcome [15]: inactive
- outcome [16]: inactive
- outcome [17]: inactive
- outcome [18]: inactive
- outcome [19]: inactive
- outcome [20]: inactive

Structure (SMILES): CCOC(=O)CC(=O)CCl
- outcome [1]: inactive
- outcome [2]: inactive
- AC50 [3]: 100 µM (active)
- AC50 [4]: 20 µM (active)
- AC50 [5]: 20 µM (active)
- outcome [6]: inactive
- outcome [7]: inactive
- AC50 [8]: 28.1 µM (active)
- AC50 [9]: 3.97 µM (active)
- outcome [10]: inactive
- outcome [11]: inactive
- outcome [12]: inactive
- outcome [13]: inactive
- outcome [14]: inactive
- AC50 [15]: 11 µM (active)
- outcome [16]: inactive
- outcome [17]: inactive
- AC50 [18]: 4.35 µM (active)
- outcome [19]: inactive
- outcome [20]: inactive

Structure (SMILES): COP(=S)(OC)Oc1cc(Cl)c(I)cc1Cl
- outcome [1]: inactive
- AC50 [2]: 38.6 µM (active)
- outcome [3]: inactive

Structure (SMILES): O=c1nc(O)n(Cl)c(=O)n1Cl
- outcome [1]: inactive
- outcome [2]: inactive
- outcome [3]: inactive

Structure (SMILES): CC(C)O.CC(C)O.OCCN(CCO)CCO.OCCN(CCO)CCO.[Ti]
- outcome [1]: inactive
- outcome [2]: inactive
- outcome [3]: inactive
- outcome [4]: inactive
- outcome [5]: inactive
- outcome [6]: inactive
- outcome [7]: inactive
- outcome [8]: inactive
- outcome [9]: inactive
- outcome [10]: inactive
- outcome [12]: inactive
- outcome [13]: inactive
- outcome [14]: inactive
- outcome [15]: inactive
- outcome [16]: inactive
- outcome [17]: inactive
- outcome [18]: inactive
- outcome [19]: inactive
- outcome [20]: inactive

Structure (SMILES): CC(C=O)Cc1ccc2c(c1)OCO2 (centres undefined)
- outcome [1]: inactive
- outcome [2]: inactive
- outcome [3]: inactive
- outcome [4]: inactive
- outcome [5]: inactive
- outcome [6]: inactive
- outcome [7]: inactive
- outcome [8]: inactive
- outcome [9]: inactive
- outcome [10]: inactive
- outcome [11]: inactive
- outcome [12]: inactive
- outcome [13]: inactive
- outcome [14]: inactive
- outcome [15]: inactive
- outcome [16]: inactive
- outcome [17]: inactive
- outcome [18]: inactive
- outcome [19]: inactive
- outcome [20]: inactive

Structure (SMILES): O=C1C=CC(=O)c2ccccc21
- outcome [1]: inactive
- outcome [2]: inactive
- outcome [3]: inactive
- AC50 [4]: 4.15 µM (active)
- AC50 [5]: 3.75 µM (active)
- AC50 [6]: 3.04 µM (active)
- AC50 [7]: 1.45 µM (active)
- AC50 [8]: 2.14 µM (active)
- AC50 [9]: 5.23 µM (active)
- AC50 [10]: 6.7 µM (active)
- outcome [11]: inactive
- AC50 [12]: 4.92 µM (active)
- AC50 [13]: 5.57 µM (active)
- AC50 [14]: 4.06 µM (active)
- AC50 [15]: 1.62 µM (active)
- AC50 [16]: 2.55 µM (active)
- AC50 [17]: 3.8 µM (active)
- outcome [18]: inactive
- AC50 [19]: 1.99 µM (active)
- AC50 [20]: 5.18 µM (active)

Structure (SMILES): CCOP(=S)(OCC)OP(=S)(OCC)OCC
- outcome [1]: inactive
- AC50 [2]: 50.2 µM (active)
- outcome [3]: inactive
- AC50 [4]: 32.1 µM (active)
- outcome [5]: inactive
- AC50 [6]: 26.5 µM (active)
- AC50 [7]: 33.5 µM (active)
- AC50 [8]: 30.4 µM (active)
- outcome [9]: inactive
- outcome [10]: inactive
- AC50 [12]: 26.6 µM (active)
- outcome [13]: inactive
- AC50 [14]: 37.5 µM (active)
- AC50 [15]: 31.2 µM (active)
- AC50 [16]: 20 µM (active)
- outcome [17]: inactive
- outcome [18]: inactive
- AC50 [19]: 32.3 µM (active)
- outcome [20]: inactive

Reference: PubChem BioAssay (EPA / NIEHS)
